Experimental data reported in PubChem BioAssay (Tox21).
“And” between values parts separate entries of the source, which are not always exact repeats. Equal entries are not always repeated. Records with an inconclusive call do not appear. A structure can be active in one record and inactive in another. The source made the active and inactive calls. Unless noted, calls follow the shape of the dose curve; as a rule, active = well fitted curve in the direction sought with a large enough effect in the repeat runs; inconclusive = weak or mixed curves; inactive = no such curve, though single readings can be large; an effect the other way counts as inactive or inconclusive.

How the values were obtained:
[1] = qHTS assay for small molecule agonists of the p53 signaling pathway (AID 651631; calls by dose curve; also: nearly all actives have a fitted effect of over 15% in size; also: potency is read from the fitted curve at half-maximal effect)
How it was run: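 We treat p53RE-bla HCT-116 cells with compounds for 16 h at 37 °C, add LiveBLAzer B/G FRET substrate for 2 h at room temperature, and measure fluorescence intensity.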

[2] = qHTS assay for small molecules that induce genotoxicity in human embryonic kidney cells expressing luciferase-tagged ATAD5 (AID 651632); also: nearly all actives have a fitted effect of over 15% in size; also: potency is read from the fitted curve at half-maximal effect
How it was run: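 Luminescent reporter readout, HEK293T ATAD5-luc line: 16 hr drug exposure (37C, 5% CO2) followed by Amplite, 30 min RT.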

[3] = qHTS assay for small molecule agonists of the p53 signaling pathway - cell viability (AID 651633; calls by dose curve; also: nearly all actives have a fitted effect of over 30% in size; also: potency is read from the fitted curve at half-maximal effect)
How it was run: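 Viability counter-read: CellTiter-Glo luminescence (30 min, room temperature) in the same p53RE-bla plates. These plates had been exposed to compounds for 16 h at 37 C.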

[4] = qHTS assay for small molecules that induce genotoxicity in human embryonic kidney cells expressing luciferase-tagged ATAD5 - cell viability (AID 651634; calls by dose curve; also: nearly all actives have a fitted effect of over 25% in size; also: potency is read from the fitted curve at half-maximal effect)
How it was run: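 Viability read: CellTiter-Fluor fluorescence, 30 min at 37C. Cells: HEK293T, luciferase-tagged ATAD5. Exposure: 15.5 hr, 37C, 5% CO2, compound or DMSO vehicle.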

[5] = qHTS assay for small molecule disruptors of the mitochondrial membrane potential - cell viability (AID 720634; calls by dose curve;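 also: human HepG2 liver cancer cells; nearly all actives have a fitted effect of over 20% in size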)
How it was run: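 HepG2, 1 hr compound, 37 C. ATP luminescence via CellTiter-Glo, 30 min RT, same well as m-MPI.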

[6] = qHTS assay to test for compound auto fluorescence at 590 nm (red) in HepG2 cells (AID 720674)
How it was run: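 1 hr compound incubation on HepG2 cells, 37 C, 5% CO2; plate read ex 540 nm / em 590 nm; intensities reported as Rose Bengal sodium equivalents.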

[7] = qHTS assay to test for compound auto fluorescence at 535 nm (green) in HepG2 cells (AID 720675)
[8] = qHTS assay to test for compound auto fluorescence at 460 nm (blue) in HEK293 cells (AID 720678)
How it was run: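 Triamterene serves as the blue fluorophore standard. Compound signal at 405/460 nm is read in HEK293 wells (2,000 cells, 10% dialyzed FBS) after overnight treatment at 37C.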

[9] = qHTS assay to test for compound auto fluorescence at 590 nm (red) in HEK293 cells (AID 720679)
How it was run: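 We plated HEK293 cells in 10% dialyzed FBS medium, let them adhere for 4-5 hr, then added 23 nL compound. Overnight at 37C and 5% CO2 preceded fluorescence measurement at 540/590nm.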

[10] = qHTS assay to test for compound auto fluorescence at 535 nm (green) in HEK293 cells (AID 720680)
[11] = qHTS assay to test for compound auto fluorescence at 460 nm (blue) in HEK293 cell free culture (AID 720681)
How it was run: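 Blue fluorescence (Ex 405/Em 460 nm, triamterene-equivalent) was read immediately after pin transfer of compound or DMSO into medium (DMEM, 10% FBS) without cells.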

[12] = qHTS assay to test for compound auto fluorescence at 535 nm (green) in HEK293 cell free culture (AID 720682)
How it was run: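 Green-channel intensity (Ex/Em 485/535 nm) was recorded from compound-treated wells containing only DMEM with 10% FBS. Fluorescein provided the equivalency standard.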

[13] = qHTS assay to test for compound auto fluorescence at 590 nm (red) in HEK293 cell free culture (AID 720683)
How it was run: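 Red-channel autofluorescence of compounds in culture medium (DMEM, 10% FBS), no cells, measured at 540/590 nm. Rose Bengal sodium is the reference fluorophore for equivalence.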

[14] = qHTS assay to test for compound auto fluorescence at 590 nm (red) in HepG2 cell free culture (AID 720684)
How it was run: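 Plate contents were MEM with 10% FBS plus test compound or DMSO, no cells. Fluorescence was recorded with 540 nm excitation and 590 nm emission.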

[15] = qHTS assay to test for compound auto fluorescence at 460 nm (blue) in HepG2 cell free culture (AID 720685)
How it was run: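 Compound (23 nL) or DMSO pinned into cell-free MEM with 10% FBS; blue fluorescence read at 405/460 nm excitation/emission, expressed as auto-fluorescence equivalency to triamterene.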

[16] = qHTS assay to test for compound auto fluorescence at 535 nm (green) in HepG2 cell free culture (AID 720686)
[17] = qHTS assay to test for compound auto fluorescence at 460 nm (blue) in HepG2 cells (AID 720687)
How it was run: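 Blue-channel autofluorescence (Ex/Em 405/460 nm, triamterene-equivalent) was measured after 1 hr compound exposure at 37 C, 5% CO2. Cells were HepG2, plated overnight at 37 C in MEM plus 10% FBS.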

[18] = target: Glucocorticoid receptor (Homo sapiens) (UniProt P04150); assay: qHTS assay to identify small molecule agonists of the glucocorticoid receptor (GR) signaling pathway (AID 720691; active = well fitted activation curve with a large enough effect in the signal ratio in the repeat runs, not every such curve was filed as active; the % refers to the signal ratio); settings: GR-bla HeLa, beta-lactamase reporter ratio, 18 h; activation: at 62.4 µM (top of the series)
Chain of Glucocorticoid receptor (Homo sapiens) (P04150 whole entry, looked up): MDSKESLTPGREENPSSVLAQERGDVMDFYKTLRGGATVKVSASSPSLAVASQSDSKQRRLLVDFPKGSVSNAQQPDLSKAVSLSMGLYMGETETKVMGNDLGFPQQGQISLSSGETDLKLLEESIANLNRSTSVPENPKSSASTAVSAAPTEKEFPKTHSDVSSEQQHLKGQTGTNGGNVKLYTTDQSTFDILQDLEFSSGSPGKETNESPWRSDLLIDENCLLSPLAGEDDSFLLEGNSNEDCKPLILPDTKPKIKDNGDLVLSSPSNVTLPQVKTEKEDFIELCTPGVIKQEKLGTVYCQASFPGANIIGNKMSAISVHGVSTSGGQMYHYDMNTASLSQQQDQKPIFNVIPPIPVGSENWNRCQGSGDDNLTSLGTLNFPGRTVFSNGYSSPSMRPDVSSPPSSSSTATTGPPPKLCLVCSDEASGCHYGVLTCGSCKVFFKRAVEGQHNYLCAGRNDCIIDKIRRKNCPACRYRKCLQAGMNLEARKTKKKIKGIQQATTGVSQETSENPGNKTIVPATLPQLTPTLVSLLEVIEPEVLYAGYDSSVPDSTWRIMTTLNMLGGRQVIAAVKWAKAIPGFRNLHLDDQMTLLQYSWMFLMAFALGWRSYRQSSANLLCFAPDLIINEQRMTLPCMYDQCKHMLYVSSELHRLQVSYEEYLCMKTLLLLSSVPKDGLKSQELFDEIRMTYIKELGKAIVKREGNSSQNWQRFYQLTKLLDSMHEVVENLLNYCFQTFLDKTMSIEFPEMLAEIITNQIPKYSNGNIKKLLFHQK
How it was run: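 qHTS in GR-bla HeLa cells: 4 h settling at 37 C/5% CO2, 18 h compound incubation at 37 C, 2 h LiveBLAzer B/G FRET substrate at room temperature, fluorescence intensity measured.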

[19] = target: Glucocorticoid receptor (Homo sapiens) (UniProt P04150); assay: qHTS assay to identify small molecule antagonists of the glucocorticoid receptor (GR) signaling pathway (AID 720692; active = well fitted inhibition curve with a large enough effect in the signal ratio in the repeat runs, not every such curve was filed as active; the % refers to the signal ratio; also: potency is read from the fitted curve at half-maximal effect)
How it was run: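 Inhibition of glucocorticoid signalling is measured in HeLa cells with a GRE-controlled beta-lactamase reporter; cells are co-treated with compound and 5 nM dexamethasone (final) for 18 h before FRET substrate readout.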

Measured: Potency

CN=C(N)NCCC[C@H](N)C(=O)O
not listed: [18] | [19]
inactive: all other assays above

CN1[C@@H](CC(=O)c2ccccc2)CCC[C@H]1C[C@H](O)c1ccccc1
not listed: [7] | [18] | [19]
inactive: all other assays above

Cc1c(O)c(=O)ccn1C
not listed: [7]
inactive: all other assays above

Cc1cn([C@H]2C[C@H](O)[C@@H](CO)O2)c(=O)[nH]c1=O
not listed: [18]
inactive: all other assays above

O=C(O)c1cc(=O)c2c3nc4ccccc4oc-3cc(=O)c2[nH]1
not listed: [7] | [13] | [19]
inactive: all other assays above

O=C(N[C@H](CO)[C@H](O)c1ccc([N+](=O)[O-])cc1)C(Cl)Cl
not listed: [13] | [18] | [19]
inactive: all other assays above

CCCOC(=O)c1ccccc1O
not listed: [13] | [19]
inactive: all other assays above

Cc1cc(=O)c(C(=O)N[C@@H](C(=O)N[C@@H]2C(=O)N3C(C(=O)O)=C(CSc4nnnn4C)CS[C@H]23)c2ccc(O)cc2)c[nH]1
not listed: [13]
inactive: all other assays above

N[C@@H](Cc1cnc[nH]1)C(=O)O
not listed: [17]
inactive: all other assays above

O=C[C@H](O)[C@@H](O)[C@@H](O)[C@H](O)CO
inactive: all assays above

COC(=O)C[C@](O)(CCCC(C)(C)O)C(=O)O[C@@H]1C(OC)=CC23CCCN2CCc2cc4c(cc2[C@H]13)OCO4 (stereo not given in full)
active: [1] 33.5 nM | [4] 26.6 nM and 23.7 nM | [19] 0.169 µM
not listed: [8] | [15] | [18]
inactive: all other assays above

Cc1cc(Br)ccc1NC(=O)CCl
active: [1] 8630 nM | [3] 43.3 µM | [4] 54.5 µM
not listed: [10] | [19]
inactive: all other assays above

CC(=NCc1ccccc1)c1ccccc1O
not listed: [18] | [19]
inactive: all other assays above

COc1cc([C@@H]2c3cc4c(cc3[C@@H](O[C@@H]3O[C@@H]5CO[C@@H](C)O[C@H]5[C@H](O)[C@H]3O)[C@H]3COC(=O)[C@H]23)OCO4)cc(OC)c1O
active: [1] 1.88 µM and 761 nM
not listed: [10] | [13] | [15] | [18] | [19]
inactive: all other assays above

O=C(O)COc1ccccc1/C=N/NC(=O)c1ccncc1
not listed: [10] | [15] | [18] | [19]
inactive: all other assays above

CCCC(CCC)C(=O)OC1C[C@H]2CC[C@@H](C1)[N+]2(C)C (stereo not given in full)
not listed: [8] | [18] | [19]
inactive: all other assays above

COc1ccc(/C=C/C(=O)Nc2ccccc2C(=O)O)cc1OC
active: [2] 1.19 µM
not listed: [15] | [19]
inactive: all other assays above

CC(C)CCC[C@@H](C)[C@H]1CC[C@H]2[C@@H]3CC[C@@H]4C[C@H](O)CC[C@]4(C)[C@H]3CC[C@]12C
not listed: [19]
inactive: all other assays above

O=C(O)[C@@H]1C[C@H](CP(=O)(O)O)CCN1
not listed: [8]
inactive: all other assays above

CC(=O)O[C@H]1C[C@@H]2CC[C@@H]3[C@H](CC[C@@]4(C)[C@H]3C[C@H]([N+]3(C)CCCCC3)[C@@H]4OC(C)=O)[C@@]2(C)C[C@@H]1[N+]1(C)CCCCC1
not listed: [7]
inactive: all other assays above

Cc1cc(-c2ccc(N=Nc3ccc4c(S(=O)(=O)O)cc(S(=O)(=O)O)c(N)c4c3O)c(C)c2)ccc1N=Nc1ccc2c(S(=O)(=O)O)cc(S(=O)(=O)O)c(N)c2c1O
active: [4] 13.3 µM
inactive: all other assays above

COc1cc2c(cc1O)CCN[C@]21CS[C@@H]2c3c(OC(C)=O)c(C)c4c(c3[C@H](COC1=O)N1[C@@H]2[C@H]2c3c(cc(C)c(OC)c3O)C[C@@H]([C@@H]1O)N2C)OCO4
active: [1] 8.4 nM and 12.2 nM | [4] 0.0422 µM
inactive and 243 nM (active): [2]
not listed: [11] | [15] | [18] | [19]
inactive: all other assays above

O=C(O)c1cc(O)c2c(c1)[C@H]([C@H]1c3cc(C(=O)O)cc(O)c3C(=O)c3c(O[C@@H]4O[C@H](CO)[C@@H](O)[C@H](O)[C@H]4O)cccc31)c1cccc(O[C@@H]3O[C@H](CO)[C@@H](O)[C@H](O)[C@H]3O)c1C2=O
not listed: [8] | [17]
inactive: all other assays above

NCCO/C=C/[C@H](N)C(=O)O
not listed: [8] | [10]
inactive: all other assays above

NCCCC(=O)O
not listed: [7] | [13]
inactive: all other assays above

O=C(O)c1ccc(NC2OC[C@@H](O)[C@H](O)[C@H]2O)cc1 (stereo not given in full)
not listed: [10] | [19]
inactive: all other assays above

CCC(O)c1ccccc1 (stereo not given)
not listed: [10]
inactive: all other assays above

NCC[C@H](O)C(=O)N[C@@H]1C[C@H](N)[C@@H](O[C@H]2O[C@H](CN)CC[C@H]2N)[C@H](O)[C@H]1O[C@H]1O[C@H](CO)[C@@H](O)[C@H](N)[C@H]1O
not listed: [13] | [18] | [19]
inactive: all other assays above
